ELG1 genotoxic = genotoxicity induction in ELG1-luciferase HEK293T cells; Potency, µM (series often up to 46 µM), hits mostly activators; HEK293T ELG1-luciferase reporter, luminescence, 16 h; AID 504466; 330,000 compounds, 1.3% hits; note: nearly all actives have a fitted effect of over 60% in size
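Step 1: seed 2,000 HEK293T ELG1-luciferase cells per well. Step 2: add compound or DMSO, incubate 16 hr at 37 °C. Step 3: ONE-Glo, 30 min at room temperature, read luminescence.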
Rab9 promoter act = activates the Rab9 promoter; Huh7 Rab9 promoter-luciferase reporter, luminescence, 24 h; 320,000 compounds, 2.8% hits; Potency, µM (doses to about 9.22 µM), most hits filed as activators; note: nearly all actives have a fitted effect of over 60% in size
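Using Huh7 cells stably transfected with Rab9 promoter–luciferase, compounds were incubated 24 h at 37 °C, 5% CO2; luciferase luminescence was read 10 min after reagent addition.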
FLuc counter = counter-screen for miR-21 project: firefly luciferase inhibitors or activators. AID 588342. P08659. 360,000 compounds, 6.9% hits. Potency, µM (doses to about 57.5 µM), most hits filed as inhibitors. purified FLuc, Km substrates, luminescence inhibition; note: nearly all actives have a fitted effect of over 55% in size
Target sequence (P08659 whole entry, looked up): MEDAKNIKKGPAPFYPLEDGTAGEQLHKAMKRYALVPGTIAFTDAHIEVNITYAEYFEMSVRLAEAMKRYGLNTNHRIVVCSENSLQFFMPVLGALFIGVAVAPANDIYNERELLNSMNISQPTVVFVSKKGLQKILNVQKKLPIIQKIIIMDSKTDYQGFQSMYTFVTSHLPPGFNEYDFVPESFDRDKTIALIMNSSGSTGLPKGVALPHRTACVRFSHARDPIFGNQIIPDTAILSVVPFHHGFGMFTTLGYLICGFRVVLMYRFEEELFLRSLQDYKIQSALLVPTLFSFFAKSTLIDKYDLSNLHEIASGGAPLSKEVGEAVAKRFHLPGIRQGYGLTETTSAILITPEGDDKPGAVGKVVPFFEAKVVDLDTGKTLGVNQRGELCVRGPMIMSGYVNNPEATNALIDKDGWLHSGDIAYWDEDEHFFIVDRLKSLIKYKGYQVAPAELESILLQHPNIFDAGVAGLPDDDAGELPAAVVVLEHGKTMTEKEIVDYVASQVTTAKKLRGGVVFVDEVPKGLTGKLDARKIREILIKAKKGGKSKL
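Biochemical qHTS of compounds, final roughly 60 µM downward over six points, against 10 nM purified firefly luciferase using Km concentrations of substrates (10 uM D-luciferin, 10 uM ATP) in Tris acetate pH 7.5 buffer; luminescence output.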
NPC1 promoter act = activators of NPC1 promoter | Huh7 NPC1 promoter luciferase reporter, 24 h | Potency, µM (series often up to 9.22 µM), actives largely listed as activators | 320,000 compounds, 2.4% hits | AID 485313; note: nearly all actives have a fitted effect of over 60% in size
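Luciferase expression driven by the NPC1 promoter was measured in stably transfected Huh7 cells after a 24 h compound incubation, using a luciferase reagent and a luminescence read.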
KinaseGlo FLuc = counter-screen: inhibitors of Kinase-Glo firefly luciferase. AID 1379. 200,000 compounds, 0.28% hits. Potency, µM (titrated, usually from 38.3 µM), most hits filed as inhibitors. Kinase-Glo luciferase, ATP luminescence, 8 min. Q27757; note: nearly all actives have a fitted effect of over 60% in size
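Recombinant Kinase-Glo luciferase, 10 uM ATP (linear range), luciferin; imidazole pH 7.2 / KCl / MgCl2 / Tween / BSA buffer; 8 min RT; luminescence.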
SMN2 splice up = increases expression of the SMN2 splice variant; HEK293 SMN2-luciferase splicing reporter, luminescence, 30-36 h; Potency, µM (doses to about 46.1 µM), most hits filed as activators; 210,000 compounds, 2.8% hits; AID 1458; note: nearly all actives have a fitted effect of over 55% in size
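HEK293 cells carry an SMN2 minigene-luciferase reporter in which exon 7 inclusion puts luciferase in frame. Cells were seeded at 2000 cells/well, attached for 10-12 hours, then exposed to compounds for 30-36 hours at 37C before ONE-Glo luminescence.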
Numbers stand for hits; n = inactive; u = inconclusive; x = not tested or not shown; [ ] = dose if it differs, or a comment. Only some compounds are listed: those with a hit (about 7.5% of all), similar ones and a draw of the others. Calls come from the whole dose curve; as a rule, active = well fitted curve in the direction sought with a large enough effect; inconclusive = small, poorly fitted or top-dose-only effect, or another doubt; inactive = no such curve, though single readings can be large; an effect the other way counts as inactive or inconclusive.

SMILES	ELG1 genotoxic	Rab9 promoter act	FLuc counter	NPC1 promoter act	KinaseGlo FLuc	SMN2 splice up
COc1ccc(Cc2nc(C(=O)Nc3ccc(Cl)cc3)cs2)cc1	u	n	u	n	n	n
Cc1nc(-c2noc(-c3ccccc3Cl)n2)c(C(F)(F)F)o1	n	n	15µM	u	x	x
Nc1cc(N)cc(-c2nc3ccccc3[nH]2)c1	u	n	24µM	n	n	u
Cc1nc(NCCO)c2nc(-c3ccccc3)n(CCCN(C)C)c2n1	x	x	x	x	n	n
Cc1ccc(-n2nnc(-c3cc4ccccc4n3C)n2)cc1	u	1.58µM	0.849µM	2.82µM	x	x
CCCCNc1nc(Oc2ccc(OCC(N)=O)nn2)nc(N2CCOCC2)n1	x	x	n	x	x	n
O=C(CCc1nnc(Cc2c[nH]c3ccccc23)o1)NC1CCCC1	n	n	n	n	n	x
Cc1cccc(N/N=C/c2ccccc2O)c1	u	4µM	6µM	u	n	11µM
C=CCNC(=O)c1onc(CSc2ccccc2C)c1C(=O)O	n	n	n	n	n	n
O=C(/C=C/Nc1ccccc1)c1ccc(Cl)cc1Cl	0.92µM	0.5µM	0.38µM	0.35µM	x	x
Cn1cnc2cc(NCc3cccs3)ccc21	u	n	n	n	n	n
Cc1ncoc1C(=O)N1CCCC(N2CCN(c3ccccc3F)CC2)C1 (centres undefined)	n	n	n	n	x	x
C[C@@H]1CC2(OC(O)[C@]3(C)O[C@H]23)O[C@H]2C[C@@]3(C)[C@@H]4CC[C@H]5C(C)(C)C(O[C@@H]6OC[C@@H](O)[C@H](O)[C@H]6O)CC[C@@]56C[C@@]46CC[C@]3(C)[C@@H]12 (some centres undefined)	x	x	x	x	x	n
CCc1ccc(C(=O)C(C)OC(=O)C2COc3ccccc3O2)cc1 (centres undefined)	n	n	u	n	n	n
COc1cc(-c2cc(-c3ccccc3)nc(SCC(=O)Nc3nccs3)c2C#N)cc(OC)c1OC	n	n	n	n	n	n
Cn1cccc1-c1cc(C(=O)N/N=C/c2ccc(Cl)cc2)[nH]n1	n	n	u	n	x	x
CCn1ccc(C(=O)Nc2ccc3c(c2)CCC3)n1	u	1µM	3µM	1µM	x	x
O=C(CCC(=O)NNC(=O)c1ccc(Cl)cc1Cl)NCc1ccccc1	n	n	n	n	x	x
Cc1ccc(CSc2ccc(-c3cccs3)nn2)cc1	23.1µM	2.82µM	2.13µM	4.47µM	n	14.1µM
COc1ccc(NC(C)=O)cc1CP(=O)(c1ccccc1)c1ccccc1	n	n	n	n	x	x
Cc1cccc(C(=O)Nc2sc3c(c2C(=O)O)CCC3)c1	n	n	17µM	u	x	x
COc1ccc(-c2nc(SCC(=O)NCCc3ccccc3)n[nH]2)cc1	x	x	16.9µM	x	x	x
CC(=O)N1CCN(c2ccc(NC(=O)c3ccc4c(c3)OCCO4)cc2)CC1	n	n	u	n	n	n
CC(=O)c1c(C)[nH]c(C(=O)COC(=O)CCSc2ccccc2)c1C	n	n	n	n	n	n
COc1ccc(-c2cc(-c3cccs3)c(C#N)c(SCC(=O)NCc3ccco3)n2)cc1	u	n	12µM	n	n	n
SMILES	ELG1 genotoxic	Rab9 promoter act	FLuc counter	NPC1 promoter act	KinaseGlo FLuc	SMN2 splice up
Cc1ccc2oc(-c3cc(NC(=O)c4ccc5c(c4)OCCO5)cc(C)c3O)nc2c1	x	x	u	x	x	n
COc1cc(/C=N/Nc2cc(C)nc(N)n2)ccc1O	u	n	9.53µM	n	x	x
O=C(c1cc2cc(Br)ccc2o1)N1CCCCC1	u	4µM	11µM	2.5µM	n	11µM
Cc1cc(NC(=O)CSCC(=O)Nc2nc3ccccc3s2)no1	n	n	n	n	x	x
Nc1nnc(SCC(=O)Nc2cccnc2Cl)s1	n	n	n	n	x	x
CCOC(=O)N/N=C/c1cn(CCCOc2ccc(C)cc2)c2ccccc12	n	u	n	1.8µM	n	n
Cc1ccc(S(=O)(=O)N2CCN(C(C)C(=O)Nc3ccccc3-c3ccccc3)CC2)cc1 (centres undefined)	n	n	n	n	n	n
Cc1cc(N)n(-c2ccc(C)c(C)c2)n1	u	n	u	n	x	x
Cc1cccc(NC(=O)Cn2cnc(S(=O)(=O)N3CCCC3)c2)c1C	n	n	n	n	x	x
CC(C)Oc1ccc(C(=O)NCC(c2ccc(N(C)C)cc2)N2CCCC2)cc1 (centres undefined)	x	x	n	x	x	x
COc1cc(-c2nc3cnccn3c2Nc2ccc(C)cc2)ccc1O	13µM	n	n	n	n	17.8µM
COc1ccc(S(=O)(=O)N(C(=O)c2ccncc2)c2ccc3oc(C)c(C(C)=O)c3c2)cc1	x	x	n	x	x	n
CCOCC(=O)Nc1ccc2c(c1)OCCO2	u	3.2µM	u	u	n	u
C=CCN1C(=O)c2ccc(C(=O)OCC(=O)Nc3ccc(S(N)(=O)=O)cc3)cc2C1=O	n	n	n	n	x	x
O=C(Nc1cccnc1)c1cc(-c2cccc(Cl)c2)on1	n	n	n	n	x	n
COc1cccc(C(=O)Nc2ccc3nc(SCC(=O)N4CCOCC4)sc3c2)c1	x	x	15.1µM	x	x	x
CCCC(=O)Nc1ccc(C(=O)COC(=O)C2=COCCO2)cc1	n	n	u	n	x	x
O=C(Nc1nnc(-c2cccs2)s1)c1cccc(F)c1	u	0.89µM	u	1.8µM	n	8.9µM
CCc1ccc(NCc2cc3cc(OC)c(OC)cc3n(CC(=O)Nc3cc(C)ccc3C)c2=O)cc1	x	x	n	x	x	x
COc1ccc(S(=O)(=O)Nc2ccccc2C(=O)N2CCOCC2)cc1F	n	n	n	n	x	x
c1ccc([C@H]2CN3C(=N2)Sc2ccccc23)cc1	u	n	0.48µM	u	x	x
CCCC(=O)N(CCN1CCOCC1)c1nc2c(OC)ccc(OC)c2s1	n	n	n	n	x	x
COc1cccc(/C=N/Nc2cc(-n3nc(C)cc3-c3ccccc3)ncn2)c1O	n	n	n	n	n	n
CC(C)(C)n1ncc2c(=O)n(CC(=O)NCc3ccco3)cnc21	u	3.2µM	u	3.2µM	n	13µM
Cc1ccc(SC[C@H](c2ccccc2)N2CCN(CCc3ccccc3)CCC2=O)cc1	n	n	27µM	n	x	x
SMILES	ELG1 genotoxic	Rab9 promoter act	FLuc counter	NPC1 promoter act	KinaseGlo FLuc	SMN2 splice up
CCn1c(COc2ccccc2OC)nc2ccccc21	n	n	17µM	n	x	x
CN(CC(=O)Nc1ccc(Cl)c(C(F)(F)F)c1)C(=O)CCN1C(=O)C2CC=CCC2C1=O (centres undefined)	n	n	n	n	x	x
CCC1=[N+](CC(=O)c2ccc(C)cc2)CCn2cccc21	u	4µM	n	n	n	u
Cc1nnc(Nc2ccc3c(c2)OCO3)c2ccccc12	u	u	15µM	u	n	n
O=c1cc(CCl)nc2sc3ccccc3n12	n	n	n	n	n	n
CC(CCN1C(Nc2ccccc2)=NC[C@@H]1Cc1ccccc1)c1ccccc1 (some centres undefined)	n	n	n	n	x	x
Cc1cccc(NC(=O)CSc2nccn2Cc2ccc(F)cc2)c1C	x	x	n	x	x	x

High-throughput results: PubChem, National Center for Advancing Translational Sciences (NCATS)
